Data reported in PMC4336329 (PLoS ONE, 2015).
In all, about 310,000 compounds went through this assay and about 14,000 (4.5%) showed an effect of 50% or more. Effects have a minus sign here. The full list was thinned out, with strong results kept by preference.

molecular target: human ether-à-go-go-related gene (hERG) potassium channel (human, UniProt Q12809); assay: primary screen, population patch clamp on CHO cells stably expressing hERG; higher = less effect of the substance
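Note: peak tail current of the secondary pulse compared with the same well before compound.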

Chain of human ether-à-go-go-related gene (hERG) potassium channel (Q12809 whole entry, looked up): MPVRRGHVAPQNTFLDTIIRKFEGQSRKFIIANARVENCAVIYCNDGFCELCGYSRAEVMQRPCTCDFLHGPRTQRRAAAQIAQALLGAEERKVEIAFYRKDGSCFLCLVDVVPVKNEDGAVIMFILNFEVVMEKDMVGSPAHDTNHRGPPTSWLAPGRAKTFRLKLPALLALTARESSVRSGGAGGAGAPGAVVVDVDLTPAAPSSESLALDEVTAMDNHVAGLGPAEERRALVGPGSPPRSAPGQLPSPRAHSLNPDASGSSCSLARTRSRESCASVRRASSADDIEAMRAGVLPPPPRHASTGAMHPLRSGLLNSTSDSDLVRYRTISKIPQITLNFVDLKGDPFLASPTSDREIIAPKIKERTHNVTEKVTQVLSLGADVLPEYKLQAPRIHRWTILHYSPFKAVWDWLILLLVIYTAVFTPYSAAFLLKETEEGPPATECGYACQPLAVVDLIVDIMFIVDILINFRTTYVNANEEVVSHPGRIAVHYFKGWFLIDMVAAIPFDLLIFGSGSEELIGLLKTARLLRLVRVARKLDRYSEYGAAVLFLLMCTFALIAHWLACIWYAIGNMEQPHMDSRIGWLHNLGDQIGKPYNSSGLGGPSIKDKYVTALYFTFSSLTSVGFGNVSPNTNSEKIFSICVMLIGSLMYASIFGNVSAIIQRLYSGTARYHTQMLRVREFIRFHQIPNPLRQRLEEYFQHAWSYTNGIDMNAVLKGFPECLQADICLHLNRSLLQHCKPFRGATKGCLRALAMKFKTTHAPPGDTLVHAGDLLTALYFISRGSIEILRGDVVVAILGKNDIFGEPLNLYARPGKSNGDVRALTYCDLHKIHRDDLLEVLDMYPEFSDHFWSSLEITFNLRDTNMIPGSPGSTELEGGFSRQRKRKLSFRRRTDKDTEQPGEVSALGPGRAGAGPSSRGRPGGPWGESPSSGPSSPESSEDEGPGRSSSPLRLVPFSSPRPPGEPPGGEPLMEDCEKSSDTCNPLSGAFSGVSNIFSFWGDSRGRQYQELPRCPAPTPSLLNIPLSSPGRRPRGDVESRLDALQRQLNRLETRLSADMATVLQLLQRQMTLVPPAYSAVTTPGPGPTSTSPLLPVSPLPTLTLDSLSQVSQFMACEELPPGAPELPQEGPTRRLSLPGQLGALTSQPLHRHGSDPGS

Compound | hERG current change (%, negative = inhibition) at 10uM
CCOC(=O)c1c(C)[nH]c(C)c1S(=O)(=O)N1CCN(C(=O)c2ccco2)CC1 | 16.5%
CC(C)CC(c1nnnn1Cc1ccco1)N1CCN(C2CCCC2)CC1.Cl (centres unmarked) | -38.1%
C/C=C/c1cc(OC)c2c(c1)[C@H](C)[C@@H](c1ccc(O)c(OC)c1)O2 | 15.9%
COc1ccc(/C=C(/NC(=O)c2ccc(Br)cc2)C(=O)N2CCOCC2)cc1 | 5.5%
O=C(CS(=O)(=O)c1ccccc1)Nc1nc(-c2ccc(F)cc2)cs1 | 16.6%
CC(C)CCN(Cc1ccco1)S(=O)(=O)c1ccc(-c2ccc(=O)[nH]n2)s1 | -0.664%
Cc1c(CCOC(=O)c2ccccc2)sc[n+]1CC(=O)c1ccc(Br)cc1.[Br-] | -77%
CCCC(C)NC(=O)c1cc(S(=O)(=O)N2CCCCCC2)ccc1OC (centres unmarked) | -54.4%
Fc1cccc(Cl)c1Cn1ncc2ccccc21 | -7.36%
Cn1c(/C=C/c2ccc([N+](=O)[O-])o2)nc2ccccc2c1=O | -24.2%
CC(=O)c1cccc(NC(=O)CSc2nc(=O)n(CCN3CCOCC3)c3c2CCC3)c1 | -17.6%
CCCN1CCC(NC(=O)c2cccc(Oc3ccccc3)c2)CC1 | -51.9%
CCOc1ccc2[nH]c(=O)c(CN(CCN3CCCC3)C(=S)Nc3ccccc3OCC)cc2c1 | -70.2%
O=C1CC2(CCN(C(=O)c3ccc([N+](=O)[O-])cc3)CC2)Oc2ccccc21 | -87.9%
COc1ccc(F)c(CN2CCCC(CO)(Cc3cccc(Cl)c3)C2)c1 (centres unmarked) | -30.6%
O=C(CSc1ccccc1C(=O)NCc1ccccc1)NC1CCCCCCC1 | -8.1%
CC(C(=O)N1CCN(c2ccccc2)CC1)N1C(=O)C2CC=CCC2C1=O (centres unmarked) | 7.43%
COCCNC(C(=O)Nc1ccc(C)cc1[N+](=O)[O-])c1ccccc1 (centres unmarked) | -6.29%
O=C(c1ccc2c3c(cccc13)CC2)C1CCCN(Cc2ncc[nH]2)C1 (centres unmarked) | -55.7%

Compound | hERG current change (%, negative = inhibition) at 10uM
O=C(O)CCCN=C1NC2(CCCC2)Cc2ccccc21 | -39.6%
O=C(NCc1ccccn1)C1CC(c2ccccc2Cl)=NO1 (centres unmarked) | 14.1%
CCOc1ccc(/C=C2\SC(=S)N(CCC(=O)O)C2=O)cc1 | 3.03%
COc1ccccc1C(=O)N1CCN(Cc2c[nH]c3ccccc23)CC1.O=C(O)C(=O)O | -19.7%
CCOc1ccc(/C=C2/Sc3ccc(C(=O)N4CCN(C(=O)c5ccco5)CC4)cc3N(C)C2=O)cc1OC | -53.9%
C[C@]12CC[C@@H](O)C[C@@H]1CC[C@@H]1[C@@H]2CC[C@]2(C)C(=O)CC[C@@H]12 | 5.99%
CCOn1c(=O)c(-c2ccccc2)[n+]([O-])c2ccccc21 | 1.67%
O=C(Cn1c(=O)n(Cc2ccco2)c(=O)c2c3c(sc21)CCCC3)Nc1ccccc1 | 18%
CCOC(=O)C1(CCC(C)C)CC(CSc2nc3ccccc3[nH]2)OC1=O (centres unmarked) | -25.2%
CC(C)C(c1nnnn1Cc1ccc(F)cc1)N1CCN(C2CCCC2)CC1 (centres unmarked) | -38.2%
Cc1ccc(S(=O)(=O)Nc2cc(C(=O)N3CCC4(CC3)OCCO4)ccc2N2CCCCC2)cc1 | -51.3%
Cc1cccc(Oc2ncc(-c3ccc(Cl)cc3)cn2)c1 | 5.22%
CCOc1ccc(CCNC(=O)COC(=O)c2ccc(C)s2)cc1OCC | 14.6%
O=[N+]([O-])/C(C(Cl)=C(Cl)Cl)=C(/NC1CC1)Sc1ccccc1 | 7.59%
O=S(=O)(NCC(c1ccc2c(c1)OCO2)N1CCOCC1)c1ccc(F)cc1 (centres unmarked) | -6.81%
CCN1CCN(C(=O)/C(=C/c2ccco2)NC(=O)c2ccccc2)CC1 | -70.4%
CSc1ncccc1C(=O)OCC(=O)N(CC(C)C)C1CCS(=O)(=O)C1 (centres unmarked) | -0.0479%
Cc1cccn2c(=O)c(/C=C(\C#N)C(=O)NCc3ccco3)c(N3CCCCCC3)nc12 | -36.5%
CCOC(=O)CSc1nnc(-c2ccco2)n1-c1ccc(C)cc1 | -61.9%

Compound | hERG current change (%, negative = inhibition) at 10uM
Cc1ccc(OCC(=O)N2CCC(N3CC(C)CC(C)C3)CC2)cc1 (centres unmarked) | -45.5%
O=C(c1ccc(F)cc1)C1CCN(C(=O)c2ccccc2)CC1 | -9.13%
Fc1cccc(Cl)c1CSc1nnc2ccccn12 | 9.48%
CSc1ccc(CN(C)CCc2ccccn2)cc1.O=C(O)C(=O)O | -64.4%
O=C(NCc1ccccc1)C1=C[C@@H](c2ccc3c(c2)OCO3)C[C@@H](OCc2ccc(CO)cc2)O1 | -25%
COc1ccc(C(=O)Nc2nnc(S(=O)(=O)N(C)Cc3ccccc3)s2)cc1 | 7.21%
CSc1ccccc1NC(=O)CN(C)CC(=O)Nc1ccc(Cl)cc1[N+](=O)[O-] | -31.6%
CCOCCCN(C(=O)c1snc(C(N)=O)c1N)C(C(=O)NCCC(C)C)c1ccc(F)cc1 (centres unmarked) | -23.6%
COc1nc(Oc2ccc(=O)n(C)n2)nc(N(C)C)n1 | 0.595%
COc1ccc(S(=O)(=O)Cc2ccc(C(=O)NC3CCCCC3)o2)cc1 | -2.17%
O=C(CN1CCN(c2ccccc2F)CC1)Nc1ccccc1F | -1.86%
Cc1cc(C)nc(NC2=NCCN2C(=O)NC2CCCCC2)n1 | -17.7%
COc1ccc([N+](=O)[O-])cc1NC(=O)CCCOc1ccccc1 | 21.6%
O=C(CSc1nnc(-c2cccs2)n1CC1CCCO1)N1CCCC1 (centres unmarked) | -14.4%
CCCCN(CC)S(=O)(=O)c1ccc(C(=O)Nc2nnc(-c3cccs3)o2)cc1 | -8.71%
CN(C)C(=O)[C@@H]1C[C@H]1[C@@H](NC(=O)OCc1ccccc1)c1ccccc1 | -64.2%
CCCNC(=S)Nc1ccc(Cl)cc1C | 1.16%
CCc1ccc(CN(C)CC(=O)Nc2sccc2C#N)cc1 | -16.4%
